Among the data in PubChem BioAssay (NCI) are growth inhibition values, retold here.

Test [1] in a line: NCI Yeast Anticancer Drug Screen. Data for the rad50 strain (AID 155).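 Note: 0% = growth of vehicle-only cultures of the same strain.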 The note with it: S. cerevisiae rad50 strain growth inhibition, stronger effect = higher value. A digest of the protocol: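 A DNA repair-deficient yeast mutant serves as the test organism; compound-induced growth inhibition is calculated against vehicle-treated cells.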
The nature of test [2]: NCI Yeast Anticancer Drug Screen. Data for the mec2-1 strain (AID 157). The note with it: S. cerevisiae mec2-1 strain, stronger effect = higher value. A digest of the protocol:
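Readout is yeast growth inhibition, normalised to vehicle-treated controls, in the mec2-1 strain exposed to compound.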

Test [3] in a line: NCI Yeast Anticancer Drug Screen. Data for the sgs1 mgt1 strain (AID 161).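 Note: 0% = growth of cultures given vehicle only.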 As to conditions: S. cerevisiae sgs1 mgt1 strain, stronger effect = higher value. Put shortly: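 Compounds are added to genetically altered yeast, and growth is compared with cultures given vehicle alone to give percent inhibition.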
Test [4] can be described thus: NCI Yeast Anticancer Drug Screen. Data for the cln2 rad14 strain (AID 165).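 Note: 0% = growth equal to vehicle treated cultures.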 The note with it: S. cerevisiae cln2 rad14 strain, stronger effect = higher value. A digest of the protocol:
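Relative to vehicle controls, growth inhibition of compound-treated cln2 rad14 yeast was recorded.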

Test [5] can be described thus: NCI Yeast Anticancer Drug Screen. Data for the bub3 strain (AID 167). The note with it: S. cerevisiae bub3 mutant strain, stronger effect = higher value. A digest of the protocol: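 Inhibition values come from growth of compound-treated mutant yeast normalised to vehicle-treated controls.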
Test [6] in a line: NCI Yeast Anticancer Drug Screen. Data for the mlh1 rad18 strain (AID 175). The note with it: S. cerevisiae mlh1 rad18 strain growth inhibition, stronger effect = higher value. Put shortly:
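Test agents were incubated with a yeast strain of defined genotype (DNA damage repair defect). Inhibition of growth was derived by comparison with vehicle-exposed cultures.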

The nature of test [7]: NCI Yeast Anticancer Drug Screen. Data for the wt2 strain (AID 169).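 Note: 0% = growth of vehicle-treated yeast cultures.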 The note with it: S. cerevisiae wt2 strain growth inhibition, stronger effect = higher value. A digest of the protocol: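 Values express reduction in yeast growth under compound treatment, referenced to vehicle-treated cells.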
Where [8] appears, read: at 5.0 µM (retest, dose inferred, filed as 0.5).
Where [9] appears, read: at 50.0 µM (retest, dose inferred, filed as 5.0).

Several values for one entry are separate records, joined by “and”; a condition that tells them apart may be missing. Equal values may be shown once. Compounds without any hit were thinned out: in the full panel of roughly 79,000, 15% have a hit. A structure can be active in one record and inactive in another. Activity calls are given as the source filed them. Cut-off read from the data, not from the text of the source: active = growth inhibition above about 70%; inactive = the rest.

`Nc1cc2ccccc2c2c1ccc1ccccc12`: the growth inhibition in test [1] (setting [8]) is -159% (inactive) and 6% (inactive); in test [1] (setting [9]), 4% (inactive) and 95% (active); in test [1] (at 50.0 µM), 96.5% (active) and 89.7% (active); in test [2] (setting [8]), -48% (inactive) and 1% (inactive); in test [2] (setting [9]), 8% (inactive) and 97% (active); in test [2] (at 50.0 µM) it was 96.9% (active) and 94.2% (active). For the same compound, the growth inhibition in test [3] (setting [8]) is -66% (inactive) and 14% (inactive); in test [3] (setting [9]), -18% (inactive) and 64% (inactive); in test [3] (at 50.0 µM), 97.8% (active) and 92.5% (active); in test [4] (setting [8]), -56% (inactive) and -2% (inactive); in test [4] (setting [9]), 24% (inactive) and 95% (active); in test [4] (at 50.0 µM), 95.3% (active) and 90.5% (active). Besides, the growth inhibition was -64% (inactive) and -4% (inactive) in test [5] (setting [8]); -2% (inactive) and 96% (active) in test [5] (setting [9]); 97.6% (active) and 91.4% (active) in test [5] (at 50.0 µM); -125% (inactive) and 3% (inactive) in test [6] (setting [8]); -40% (inactive) and 96% (active) in test [6] (setting [9]); 96.4% (active) and 90.7% (active) in test [6] (at 50.0 µM).
Consider `CC(C)OC(=S)SSC(=S)OC(C)C`, for which the growth inhibition was 5% (inactive) and 11% (inactive) in test [1] (setting [8]); 99% (active) and 98% (active) in test [1] (setting [9]); 99.4% (active) in test [1] (at 50.0 µM); 4% (inactive) and 0% (inactive) in test [2] (setting [8]); 100% (active) and 98% (active) in test [2] (setting [9]); 99.5% (active) in test [2] (at 50.0 µM). Moreover, the growth inhibition in test [3] (setting [8]) is 1% (inactive) and 9% (inactive); in test [3] (setting [9]), 99% (active) and 100% (active); in test [3] (at 50.0 µM), 99.3% (active); in test [4] (setting [8]), 33% (inactive) and 9% (inactive); in test [4] (setting [9]), 94% (active) and 84% (active); in test [4] (at 50.0 µM), 98.4% (active). The growth inhibition in test [5] (setting [8]) is 7% (inactive) and 2% (inactive); in test [5] (setting [9]), 99% (active) and 100% (active); in test [5] (at 50.0 µM) it was 99% (active); in test [6] (setting [8]) it was -1% (inactive) and 18% (inactive); in test [6] (setting [9]) it was 99% (active) and 94% (active); in test [6] (at 50.0 µM), 98.3% (active).
Consider `Nc1ccc2cc3ccc(N)cc3nc2c1`, for which the growth inhibition is 21% (inactive) in test [1] (setting [8]); 86% (active) in test [1] (setting [9]); 38.1% (inactive) and 73.2% (active) in test [1] (at 50.0 µM); 9% (inactive) in test [2] (setting [8]); 31% (inactive) in test [2] (setting [9]); 32.5% (inactive) and 54.3% (inactive) in test [2] (at 50.0 µM). Also, the growth inhibition in test [3] (setting [8]) is 11% (inactive); in test [3] (setting [9]), 37% (inactive); in test [3] (at 50.0 µM) it was 3.15% (inactive) and 35% (inactive); in test [4] (setting [8]), 12% (inactive); in test [4] (setting [9]), 11% (inactive); in test [4] (at 50.0 µM) it was 9.45% (inactive) and 69.2% (inactive). Besides, the growth inhibition is 6% (inactive) in test [5] (setting [8]); 20% (inactive) in test [5] (setting [9]); 19.8% (inactive) and 36.3% (inactive) in test [5] (at 50.0 µM); 9% (inactive) in test [6] (setting [8]); 51% (inactive) in test [6] (setting [9]); 15.5% (inactive) and 77% (active) in test [6] (at 50.0 µM).
For the compound `CC(=O)OCC1OC(n2c(C)c(C(C)=O)c(-c3ccco3)c(C#N)c2=S)C(OC(C)=O)C(OC(C)=O)C1OC(C)=O` (stereo not given), the growth inhibition in test [1] (setting [8]) was -7% (inactive); in test [1] (setting [9]) it was -3% (inactive); in test [1] (at 50.0 µM), -9.45% (inactive) and 32.2% (inactive); in test [2] (setting [8]), 2% (inactive); in test [2] (setting [9]), 1% (inactive); in test [2] (at 50.0 µM), -26.9% (inactive) and 56.2% (inactive). Besides, the growth inhibition in test [3] (setting [8]) was 2% (inactive); in test [3] (setting [9]) it was 13% (inactive); in test [3] (at 50.0 µM), -4.95% (inactive) and 74.4% (active); in test [4] (setting [8]), 6% (inactive); in test [4] (setting [9]) it was 22% (inactive); in test [4] (at 50.0 µM), -13.6% (inactive) and 40.8% (inactive). For the same compound, the growth inhibition was -4% (inactive) in test [5] (setting [8]); 9% (inactive) in test [5] (setting [9]); -25.4% (inactive) and 42.4% (inactive) in test [5] (at 50.0 µM); -29% (inactive) in test [6] (setting [8]); 12% (inactive) in test [6] (setting [9]); 3.55% (inactive) and 45% (inactive) in test [6] (at 50.0 µM).
With `CCOC(=O)c1c[nH]c2cc(C(F)(F)F)ccc2c1=O`, the growth inhibition in test [1] (setting [8]) is 52% (inactive); in test [1] (setting [9]) it was 93% (active); in test [1] (at 50.0 µM), 52% (inactive); in test [2] (setting [8]), 74% (active); in test [2] (setting [9]), 96% (active); in test [2] (at 50.0 µM) it was -0.25% (inactive). In addition, the growth inhibition in test [3] (setting [8]) was -23% (inactive); in test [3] (setting [9]), -11% (inactive); in test [3] (at 50.0 µM) it was 26.3% (inactive); in test [5] (setting [8]) it was 22% (inactive); in test [5] (setting [9]), 2% (inactive); in test [5] (at 50.0 µM), 69.9% (inactive). Also, the growth inhibition in test [7] (at 1.2 µM) is -3% (inactive); in test [7] (at 3.7 µM) it was -8% (inactive); in test [7] (at 11.0 µM) it was -9% (inactive); in test [7] (at 33.0 µM), -10% (inactive); in test [7] (at 100.0 µM), -10% (inactive); in test [6] (setting [8]), 56% (inactive). Besides, the growth inhibition was 99% (active) in test [6] (setting [9]) and 1.5% (inactive) in test [6] (at 50.0 µM).
Turning to `CCCCCCCCCCCCCCCCBr`, the growth inhibition in test [1] (setting [8]) is -1% (inactive); in test [1] (setting [9]), 0% (inactive); in test [1] (at 50.0 µM), 99.5% (active); in test [2] (setting [8]) it was -2% (inactive); in test [2] (setting [9]), 0% (inactive); in test [2] (at 50.0 µM) it was 99.7% (active). For the same compound, the growth inhibition in test [3] (setting [8]) is -2% (inactive); in test [3] (setting [9]), 8% (inactive); in test [3] (at 50.0 µM) it was 99.3% (active); in test [4] (setting [8]), 4% (inactive); in test [4] (setting [9]), 1% (inactive); in test [4] (at 50.0 µM) it was 98.8% (active). For the same compound, the growth inhibition was 6% (inactive) in test [6] (setting [8]), -5% (inactive) in test [6] (setting [9]) and 99.2% (active) in test [6] (at 50.0 µM).
For `NC(CC(=O)O)C(=O)O` (stereo not given), the growth inhibition is -2% (inactive) in test [1] (setting [8]); 2% (inactive) in test [1] (setting [9]); -21.4% (inactive) and 99.3% (active) and 3.3% (inactive) in test [1] (at 50.0 µM); -10% (inactive) in test [2] (setting [8]); -3% (inactive) in test [2] (setting [9]); -7.85% (inactive) and 99.6% (active) and 9.7% (inactive) in test [2] (at 50.0 µM). Moreover, the growth inhibition in test [3] (setting [8]) is -3% (inactive); in test [3] (setting [9]) it was 0% (inactive); in test [3] (at 50.0 µM) it was -30.9% (inactive) and 98% (active) and -5.9% (inactive); in test [4] (setting [8]), 4% (inactive); in test [4] (setting [9]), -7% (inactive); in test [4] (at 50.0 µM), -7.75% (inactive) and 99.3% (active) and 16.6% (inactive). In addition, the growth inhibition in test [5] (setting [8]) was 5% (inactive); in test [5] (setting [9]), 0% (inactive); in test [5] (at 50.0 µM) it was -10.1% (inactive) and 99.6% (active) and -3.75% (inactive); in test [6] (setting [8]), -3% (inactive); in test [6] (setting [9]), 4% (inactive); in test [6] (at 50.0 µM), -14.1% (inactive) and 99.5% (active) and 21.2% (inactive).
Consider `CC(C)(C)c1ccc(-c2c3ccccc3cc3ccccc23)cc1`, for which the growth inhibition in test [1] (setting [8]) is -1% (inactive); in test [1] (setting [9]) it was -1% (inactive); in test [1] (at 50.0 µM), -2.45% (inactive); in test [2] (setting [8]), -1% (inactive); in test [2] (setting [9]) it was -1% (inactive); in test [2] (at 50.0 µM) it was -4.85% (inactive). For the same compound, the growth inhibition in test [3] (setting [8]) is -5% (inactive); in test [3] (setting [9]) it was -2% (inactive); in test [3] (at 50.0 µM) it was 7.55% (inactive); in test [4] (setting [8]), 2% (inactive); in test [4] (setting [9]), -1% (inactive); in test [4] (at 50.0 µM), 30.1% (inactive). Also, the growth inhibition in test [6] (setting [8]) was -1% (inactive); in test [6] (setting [9]), 2% (inactive); in test [6] (at 50.0 µM) it was -2.2% (inactive).
